Test results: PubChem BioAssay (Tox21)
Inconclusive results are not listed. The source made the active and inactive calls. Unless noted, calls come from the whole dose curve; as a rule, active = well fitted curve in the direction sought with a large enough effect in the repeat runs; inconclusive = weak or mixed curves; inactive = no such curve, though single readings can be large; an effect the other way counts as inactive or inconclusive.

Experiments:
[1] = target: Luciferin 4-monooxygenase (Photinus pyralis) (UniProt P08659); assay: qHTS assay to identify small molecule inhibitors of firefly luciferase (AID 1224835); note: nearly all actives have a fitted effect of over 25% in size
How it was run: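 Inhibition of purified Photinus luciferase is measured by luminescence. Substrate levels (D-luciferin, ATP) sit at their KM values. Each compound is tested in a concentration series.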

[2] = qHTS assay to identify small molecule agonists of the constitutive androstane receptor (CAR) signaling pathway - cell viability counter screen (AID 1224836); note: nearly all actives have a fitted effect of over 45% in size
How it was run: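 Multiplexed viability check: HepG2-CYP2B6-hCAR cells, 15-point compound dosing, 0.75 uM PK11195 final, 23 h at 37 C, CellTiter-Fluor fluorescence.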

[3] = qHTS assay to identify small molecule antagonists of the constitutive androstane receptor (CAR) signaling pathway - cell viability counter screen (AID 1224837); note: nearly all actives have a fitted effect of over 45% in size
How it was run: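 HepG2 cells stably expressing hCAR and a CYP2B6-2.2kb reporter were plated and pre-incubated 4 hr at 37 C/5% CO2, then given compounds at 15 concentrations plus 50 nM CITCO (final). After 23 hr, viability was read by CellTiter-Fluor fluorescence.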

[4] = target: Nuclear receptor subfamily 1 group I member 3 (Homo sapiens) (UniProt Q14994); assay: qHTS assay to identify small molecule antagonists of the constitutive androstane receptor (CAR) signaling pathway (AID 1224838); note: nearly all actives have a fitted effect of over 40% in size
How it was run: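 HepG2 cells stably co-transfected with hCAR and a CYP2B6-2.2kb luciferase reporter were seeded 4 h before compound addition at 15 concentrations. Cells were stimulated with 50 nM CITCO (final) for 24 h at 37 C; luciferase luminescence was then read.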

[5] = target: Nuclear receptor subfamily 1 group I member 3 (Homo sapiens) (UniProt Q14994); assay: qHTS assay to identify small molecule agonists of the constitutive androstane receptor (CAR) signaling pathway (AID 1224839);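 note: HepG2 cells stably carrying human CAR and a CYP2B6 luciferase reporter; nearly all actives have a fitted effect of over 15% in size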
How it was run: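 Using human hepatoma HepG2 cells engineered with hCAR and a CYP2B6-2.2kb reporter, 15-concentration compound series were incubated 24 h alongside PK11195 at 0.75 uM final, with luminescence quantified afterwards.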

[6] = qHTS assay to identify small molecule antagonists of the estrogen related receptor signaling pathway with the pleiotropic PPARgamma coactivator (PGC) from Tox21 10K library - cell viability counter screen (AID 1224840; active = well fitted cell-killing curve with a large enough effect in the repeat runs, not every such curve was filed as active; note: nearly all actives have a fitted effect of over 40% in size)
How it was run: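 PGC/ERR cells were seeded at 2,000 cells/well and left 6 hours at 37 C/5% CO2 before pin-tool addition of compounds in DMSO. After 17.5 hours at 37 C, CellTiter-Fluor was added and fluorescence read 30 minutes later.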

[7] = target: Thyrotropin receptor (Homo sapiens) (UniProt P16473); assay: qHTS assay to identify small molecule agonists of the thyroid stimulating hormone receptor (TSHR) signaling pathway (AID 1224843; calls by dose curve; note: nearly all actives have a fitted effect of over 45% in size)
How it was run: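 Screening of the Tox21 10K collection used HEK293 cells engineered with TSHR at 800 cells per well. After a 30-min room-temperature compound exposure, HTRF cAMP reagents were added and fluorescence recorded 1 h later.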

[8] = qHTS assay to identify small molecule agonists of the hypoxia (HIF-1) signaling pathway - cell viability counter screen (AID 1224844; calls by dose curve; note: nearly all actives have a fitted effect of over 50% in size)
How it was run: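 HRE-bla ME-180 cells in medium with 0.5% dialyzed FBS were preincubated 5 hrs at 37C, exposed to compounds for 17 hrs, then viability was read as CellTiter-Glo luminescence after 30 min at room temperature, in the reporter wells.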

[9] = qHTS assay to identify small molecule agonists of H2AX (AID 1224845; active = well fitted activation curve with a large enough effect in the signal ratio in the repeat runs, not every such curve was filed as active; the % refers to the signal ratio)
How it was run: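 Phospho-H2AX Ser139 measured by HTRF (ex 320 nm; em 665 and 620 nm) after 24 hr antibody incubation. Compounds, 15 concentrations, 0.76% DMSO, were applied to CHO-K1 cells for 3hr at 37C before lysis.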

[10] = qHTS assay to identify small molecule agonists of the hypoxia (HIF-1) signaling pathway (AID 1224846; active = well fitted activation curve with a large enough effect in the signal ratio in the repeat runs, not every such curve was filed as active; the % refers to the signal ratio)
How it was run: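 HRE-bla ME-180 cells (beta-lactamase reporter under hypoxia response element) were plated at 2,000 cells/well in medium with 0.5% dialyzed FBS, rested 5 hrs, then given compounds in DMSO for 17 hrs at 37C, 5% CO2. Reporter induction was read with CCF4-AM FRET substrate.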

[11] = qHTS assay to identify small molecule agonists of H2AX - cell viability counter screen (AID 1224847; calls by dose curve;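 note: wild-type CHO-K1 cells; top concentration of the series differs between compounds; nearly all actives have a fitted effect of over 30% in size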)
How it was run: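 After overnight plating of 1000 CHO-K1 cells per well, a 15-concentration compound series was applied for 3 hr at 37C. Luminescence from CellTiter-Glo, read following 30 min at room temperature, reflected cell viability.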

[12] = qHTS RealTime-Glo MT Cell Viability Assay in HepG2 cells - 24 hour (AID 1224867); note: nearly all actives have a fitted effect of over 50% in size
How it was run: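 qHTS, HepG2, 600 cells/well, RealTime-Glo (NanoLuc + prosubstrate) added with cells; 5 h preincubation; DMSO compound addition; 37 C; luminescence at 0/8/16/24/32/40 h.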

[13] = qHTS RealTime-Glo MT Cell Viability Assay in HEK293 cells - 32 hour (AID 1224868); note: top concentration of the series differs between compounds; nearly all actives have a fitted effect of over 50% in size
How it was run: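 Assay medium contained NanoLuc luciferase plus cell-permeant prosubstrate, added with HEK293 cells at 600 cells/well. After 5 h at 37 C/5% CO2 compounds were added; plates stayed at 37 C for 40 h with serial luminescence reads.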

[14] = A CellTox Green Cytotoxicity Assay to monitor cytotoxicity in HEK293 cells - 0 hour (AID 1224869); note: nearly all actives have a fitted effect of over 50% in size
How it was run: (§1)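 HEK293 cells premixed with CellTox Green dye were seeded at 600 cells/well and left 5 h at 37 C/5% CO2 before pin transfer of 23 nL compound in DMSO. Fluorescence from dye bound to dead-cell DNA was read during 40 h treatment.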

[15] = qHTS RealTime-Glo MT Cell Viability Assay in HepG2 cells - 40 hour (AID 1224870); note: nearly all actives have a fitted effect of over 50% in size
How it was run: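 Real-time viability: cells seeded at 600 per well together with NanoLuc and cell-permeant prosubstrate, compounds added after 5 h incubation. Luminescence tracked at 0, 8, 16, 24, 32 and 40 h of exposure.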

[16] = A CellTox Green Cytotoxicity Assay to monitor cytotoxicity in HEK293 cells - 40 hour (AID 1224871); note: nearly all actives have a fitted effect of over 45% in size
How it was run: as §1

[17] = qHTS assay to identify small molecule antagonists of the estrogen related receptor signaling pathway with the pleiotropic PPARgamma coactivator (PGC) from Tox21 10K library (AID 1224841; call rule not given here)
How it was run: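 PGC/ERR reporter cells were seeded at 2,000 cells/well and held 6 hours at 37 C/5% CO2 before pin-tool addition of compounds in DMSO. After 18 hours at 37 C, One-Glo was added and luminescence read after 30 minutes at room temperature.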

[18] = qHTS assay to identify small molecule antagonists of the estrogen related receptor (ERR) signaling pathway from Tox21 library (AID 1224848); note: nearly all actives have a fitted effect of over 50% in size
How it was run: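 Antagonist-mode screen of the Tox21 10K library in an NTP-provided ERR reporter cell line; 18 h compound exposure at 37 C, luminescence measured with ONE-Glo.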

[19] = qHTS assay to identify small molecule agonists of the estrogen related receptor (ERR) signaling pathway from Tox21 library (AID 1224849; calls by dose curve; note: nearly all actives have a fitted effect of over 15% in size); settings: ERR reporter cell line, ONE-Glo luciferase, 18 h; at 92.4 µM (top of the series) unless noted
How it was run: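 ERR reporter cell line (NTP) seeded, rested 6 h at 37 C/5% CO2, then pinned with Tox21 compounds in DMSO. After 18 h at 37 C, ONE-Glo luciferase luminescence was read following 30 min at room temperature.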

[20] = qHTS assay to identify small molecule agonists of the estrogen related receptor signaling pathway with the pleiotropic PPARgamma coactivator (PGC) from Tox21 10K library (AID 1224842); note: nearly all actives have a fitted effect of over 15% in size
How it was run: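 Luminescence from One-Glo (30 min, room temperature) measured after PGC/ERR cells had 18 h at 37 C with pinned compound (23 nL in DMSO). Cells had been seeded at 2,000 per well and pre-incubated 6 h.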
% is set by controls: 0 for no effect and ±100 for the full control effect.

Sequence of Thyrotropin receptor (Homo sapiens) (P16473 whole entry, looked up): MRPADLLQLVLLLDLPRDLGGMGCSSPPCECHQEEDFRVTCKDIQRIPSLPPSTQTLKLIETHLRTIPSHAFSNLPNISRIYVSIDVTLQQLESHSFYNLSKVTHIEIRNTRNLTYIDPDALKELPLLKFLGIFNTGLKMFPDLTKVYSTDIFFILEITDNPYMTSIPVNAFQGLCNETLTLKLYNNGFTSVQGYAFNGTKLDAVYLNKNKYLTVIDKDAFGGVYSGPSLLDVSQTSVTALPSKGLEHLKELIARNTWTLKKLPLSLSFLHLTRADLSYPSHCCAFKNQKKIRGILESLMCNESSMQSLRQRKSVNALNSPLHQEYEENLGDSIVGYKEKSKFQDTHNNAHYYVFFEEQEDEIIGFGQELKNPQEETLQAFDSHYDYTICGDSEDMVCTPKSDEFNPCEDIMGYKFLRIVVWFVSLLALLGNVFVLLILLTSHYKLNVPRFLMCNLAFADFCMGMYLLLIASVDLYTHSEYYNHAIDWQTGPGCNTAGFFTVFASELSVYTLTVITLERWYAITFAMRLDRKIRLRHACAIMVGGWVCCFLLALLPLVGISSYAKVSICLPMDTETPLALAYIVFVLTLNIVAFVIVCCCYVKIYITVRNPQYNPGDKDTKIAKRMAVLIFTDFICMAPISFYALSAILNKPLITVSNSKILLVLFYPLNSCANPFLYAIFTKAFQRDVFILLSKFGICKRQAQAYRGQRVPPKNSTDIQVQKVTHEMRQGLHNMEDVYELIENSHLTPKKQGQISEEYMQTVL
Sequence of Nuclear receptor subfamily 1 group I member 3 (Homo sapiens) (Q14994 whole entry, looked up): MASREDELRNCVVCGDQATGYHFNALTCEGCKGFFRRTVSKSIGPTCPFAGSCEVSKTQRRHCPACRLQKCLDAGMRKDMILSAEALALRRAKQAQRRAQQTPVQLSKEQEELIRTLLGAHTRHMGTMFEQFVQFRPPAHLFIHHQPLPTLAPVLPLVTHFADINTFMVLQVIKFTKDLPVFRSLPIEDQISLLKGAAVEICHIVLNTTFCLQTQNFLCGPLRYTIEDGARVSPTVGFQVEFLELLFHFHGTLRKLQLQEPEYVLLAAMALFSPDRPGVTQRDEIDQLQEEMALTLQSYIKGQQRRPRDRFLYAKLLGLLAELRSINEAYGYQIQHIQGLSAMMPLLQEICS
Sequence of Luciferin 4-monooxygenase (Photinus pyralis) (P08659 whole entry, looked up): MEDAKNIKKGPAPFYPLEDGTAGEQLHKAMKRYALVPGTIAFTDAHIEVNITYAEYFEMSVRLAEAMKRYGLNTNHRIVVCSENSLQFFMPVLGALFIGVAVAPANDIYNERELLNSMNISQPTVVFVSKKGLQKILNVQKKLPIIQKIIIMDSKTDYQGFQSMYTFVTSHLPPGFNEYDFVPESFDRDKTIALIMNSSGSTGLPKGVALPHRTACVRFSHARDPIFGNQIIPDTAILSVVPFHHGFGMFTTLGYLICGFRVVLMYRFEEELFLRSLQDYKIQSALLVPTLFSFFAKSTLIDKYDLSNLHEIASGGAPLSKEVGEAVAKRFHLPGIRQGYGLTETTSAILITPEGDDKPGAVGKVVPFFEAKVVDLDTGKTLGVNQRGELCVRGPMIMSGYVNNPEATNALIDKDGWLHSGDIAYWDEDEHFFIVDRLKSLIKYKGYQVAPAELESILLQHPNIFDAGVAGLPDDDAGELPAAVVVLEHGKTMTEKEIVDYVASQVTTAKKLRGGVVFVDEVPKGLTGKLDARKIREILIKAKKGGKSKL

O=C=NCc1cccc(CN=C=O)c1
inactive: activity change, negative = inhibition [1] 3.61% [at 23.6 µM] | viability change, negative = cytotoxic [2] -4.88% [at 19 µM] | activity change, negative = cytotoxicity [3] -0.191% [at 19 µM] | activity, negative = inhibition [4] -4.42% [at 19 µM] | activation [5] -1.77% [at 19 µM] | viability change, negative = cytotoxic [6] -5.21% [at 19 µM] | activation [7] 1.05% [at 19 µM] | activity change, negative = cytotoxicity [8] 6.46% [at 15.8 µM] | activation (H2AX phosphorylation) [9] -2.62% [at 31.6 µM] | activation [10] -0.762% [at 15.8 µM] | activity change, negative = cytotoxicity [11] 1.36% [at 31.6 µM] | activity change, negative = cytotoxicity [12] 1.03% [at 15.8 µM] | activity change, negative = cytotoxic [13] 6.09% [at 15.8 µM] | cytotoxicity [14] -8.38% [at 15.8 µM] | activity change, negative = cytotoxic [15] 0.58% [at 15.8 µM] | cytotoxicity increase [16] -14.1% [at 15.8 µM]

c1ccc2c(c1)CCC2
inactive: Potency [1] | Potency [2] | Potency [3] | Potency [4] | Potency [5] | Potency [6] | Potency [7] | Potency [8] | Potency [9] | outcome [10] | Potency [11] | Potency [12] | Potency [13] | Potency [14] | Potency [15] | Potency [16]

NC(=O)c1ccccc1N
inactive: Potency [1] | Potency [2] | Potency [3] | Potency [4] | Potency [5] | Potency [6] | Potency [17] | Potency [7] | Potency [8] | Potency [9] | outcome [10] | Potency [11] | Potency [18] | activity change, positive = activation [19] -2.02% | Potency [12] | Potency [13] | Potency [14] | Potency [15] | Potency [16]

Brc1ccccn1
inactive: Potency [1] | Potency [2] | Potency [3] | Potency [4] | Potency [5] | Potency [6] | Potency [7] | Potency [8] | Potency [9] | outcome [10] | Potency [11] | Potency [12] | Potency [13] | Potency [14] | Potency [15] | Potency [16]

Cc1cccc(N(C)C)c1
inactive: Potency [1] | Potency [2] | Potency [3] | Potency [4] | Potency [5] | Potency [6] | Potency [17] | Potency [7] | Potency [8] | Potency [9] | outcome [10] | Potency [18] | activity change, positive = activation [19] -0.051% | Potency [12] | Potency [13] | Potency [14] | Potency [16]

CCCCOC(=O)C(C)CC (stereo unspecified)
inactive: Potency [1] | Potency [2] | Potency [3] | Potency [4] | Potency [5] | Potency [6] | Potency [17] | Potency [7] | Potency [8] | Potency [9] | outcome [10] | Potency [18] | activity change, positive = activation [19] 6.06% | Potency [12] | Potency [13] | Potency [14] | Potency [15] | Potency [16]

CCC1CCCCC1
inactive: Potency [1] | Potency [2] | Potency [3] | Potency [4] | Potency [5] | Potency [6] | Potency [20] | Potency [7] | Potency [8] | Potency [9] | outcome [10] | Potency [11] | Potency [18] | activity change, positive = activation [19] 11.4% | Potency [12] | Potency [13] | Potency [14] | Potency [15] | Potency [16]
